Numbering of substitutions follows the chain as printed.
Legend:
Experiment in all cases: yeast three-hybrid, YBZ-1, SC-Leu-His + 0.5 mM 3-AT, 4 days
Conditions in all cases: tags: N-Gal4 AD-HA kept; label: inside an RPR1-promoter hybrid RNA with tandem MS2 sites; ssRNA
PUM1 PUF domain R5-SQK = PUM1 PUF domain R5-SQK (Homo sapiens, UniProt Q14671 828-1176, C1007S;R1008Q;Q1011K)
Outline: (§1)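 A centromeric plasmid in strain YBZ-1 co-expressed Pumilio-1 PUF domain libraries, randomized at the three base-contacting residues of each repeat, with matching RNA elements; the strain carries a LexA–MS2 coat fusion and a HIS3 reporter. After four days on SC-Leu (input) or SC-Leu-His + 0.5 mM 3-AT (selection), the repeat regions were PCR-amplified and Illumina-sequenced. The interaction score is the log change in variant frequency from input to selection, using log2 and a pseudocount of 1 where absent.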

PUM1 PUF domain R4-LRC = PUM1 PUF domain R4-LRC (Homo sapiens, UniProt Q14671 828-1176, N971L;H972R;Q975C)
Outline: as §1

PUM1 PUF domain R8-IYR = PUM1 PUF domain R8-IYR (Homo sapiens, UniProt Q14671 828-1176, N1122I;Q1126R)
Outline: as §1

PUM1 PUF domain R5-RFC = PUM1 PUF domain R5-RFC (Homo sapiens, UniProt Q14671 828-1176, C1007R;R1008F;Q1011C)
Outline: as §1

PUM1 PUF domain R6-RFV = target: T1, PUM1 PUF domain R6-RFV (Homo sapiens, UniProt Q14671 828-1176, N1043R;Y1044F;Q1047V)
T1 sequence: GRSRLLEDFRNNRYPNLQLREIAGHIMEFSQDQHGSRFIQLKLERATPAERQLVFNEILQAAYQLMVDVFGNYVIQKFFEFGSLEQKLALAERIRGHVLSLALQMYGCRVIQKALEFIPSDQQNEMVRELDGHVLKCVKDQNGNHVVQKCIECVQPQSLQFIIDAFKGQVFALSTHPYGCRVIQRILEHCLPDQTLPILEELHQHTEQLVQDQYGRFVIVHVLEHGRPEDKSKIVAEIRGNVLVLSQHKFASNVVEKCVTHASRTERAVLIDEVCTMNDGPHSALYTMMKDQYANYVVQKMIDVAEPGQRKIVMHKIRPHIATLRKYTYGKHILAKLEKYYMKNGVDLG
Outline: as §1

PUM1 PUF domain R3-CNE = PUM1 PUF domain R3-CNE (Homo sapiens, UniProt Q14671 828-1176, R936N;Q939E)
Outline: as §1

PUM1 PUF domain R4-PFG = PUM1 PUF domain R4-PFG (Homo sapiens, UniProt Q14671 828-1176, N971P;H972F;Q975G)
Outline: as §1

PUM1 PUF domain R8-PFR = PUM1 PUF domain R8-PFR (Homo sapiens, UniProt Q14671 828-1176, N1122P;Y1123F;Q1126R)
Outline: as §1

PUM1 PUF domain R6-QYV = target: T2, PUM1 PUF domain R6-QYV (Homo sapiens, UniProt Q14671 828-1176, N1043Q;Q1047V)
T2 sequence: T1 sequence with R216Q, F217Y
Outline: as §1

PUM1 PUF domain R6-KYL = target: T3, PUM1 PUF domain R6-KYL (Homo sapiens, UniProt Q14671 828-1176, N1043K;Q1047L)
T3 sequence: T1 sequence with R216K, F217Y, V220L
Outline: as §1

PUM1 PUF domain R6-IWG = target: T4, PUM1 PUF domain R6-IWG (Homo sapiens, UniProt Q14671 828-1176, N1043I;Y1044W;Q1047G)
T4 sequence: T1 sequence with R216I, F217W, V220G
Outline: as §1

PUM1 PUF domain R5-KRH = PUM1 PUF domain R5-KRH (Homo sapiens, UniProt Q14671 828-1176, C1007K;Q1011H)
Outline: as §1

PUM1 PUF domain R5-KDK = PUM1 PUF domain R5-KDK (Homo sapiens, UniProt Q14671 828-1176, C1007K;R1008D;Q1011K)
Outline: as §1

PUM1 PUF domain R1-KFL = PUM1 PUF domain R1-KFL (Homo sapiens, UniProt Q14671 828-1176, S863K;R864F;Q867L)
Outline: as §1

PUM1 PUF domain R7-RSC = PUM1 PUF domain R7-RSC (Homo sapiens, UniProt Q14671 828-1176, S1079R;N1080S;E1083C)
Outline: as §1

PUM1 PUF domain R7-GCR = PUM1 PUF domain R7-GCR (Homo sapiens, UniProt Q14671 828-1176, S1079G;N1080C;E1083R)
Outline: as §1

PUM1 PUF domain R7-CSR = PUM1 PUF domain R7-CSR (Homo sapiens, UniProt Q14671 828-1176, S1079C;N1080S;E1083R)
Outline: as §1

PUM1 PUF domain R6-IFG = target: T5, PUM1 PUF domain R6-IFG (Homo sapiens, UniProt Q14671 828-1176, N1043I;Y1044F;Q1047G)
T5 sequence: T1 sequence with R216I, V220G
Outline: as §1

PUM1 PUF domain R3-TQE = PUM1 PUF domain R3-TQE (Homo sapiens, UniProt Q14671 828-1176, C935T;R936Q;Q939E)
Outline: as §1

PUM1 PUF domain R4-EYR = PUM1 PUF domain R4-EYR (Homo sapiens, UniProt Q14671 828-1176, N971E;H972Y;Q975R)
Outline: as §1

Sequence: GGCUAGAACUAGUGGAUCCCCCGGCGCCCGGCGGCUCGAGCCCGGGUAAGUGUUAAUAGUCUGCAUGCCGCCGGGCGCCAUGCCUGCAGGUCGACUCUAGAAAACAUG
- binding signal (PUM1 PUF domain R5-SQK): 2.21 log2 enrichment (interaction score)

Sequence: GGCUAGAACUAGUGGAUCCCCCGGCGCCCGGCGGCUCGAGCCCGGGUAAGUGUAAAUAGUCUGCAUGCCGCCGGGCGCCAUGCCUGCAGGUCGACUCUAGAAAACAUG
- binding signal (PUM1 PUF domain R4-LRC): 4.01 log2 enrichment (interaction score)
- binding signal (PUM1 PUF domain R8-IYR): 4.7 log2 enrichment (interaction score)
- binding signal (PUM1 PUF domain R5-RFC): 3.35 log2 enrichment (interaction score)
- binding signal (PUM1 PUF domain R6-RFV): 3.56 log2 enrichment (interaction score)
- binding signal (PUM1 PUF domain R3-CNE): 2.27 log2 enrichment (interaction score)
- binding signal (PUM1 PUF domain R4-PFG): 6.55 log2 enrichment (interaction score)
- binding signal (PUM1 PUF domain R8-PFR): 3.82 log2 enrichment (interaction score)
- binding signal (PUM1 PUF domain R6-QYV): 3.63 log2 enrichment (interaction score)
- binding signal (PUM1 PUF domain R6-KYL): 5.29 log2 enrichment (interaction score)
- binding signal (PUM1 PUF domain R6-IWG): 3.59 log2 enrichment (interaction score)

Sequence: GGCUAGAACUAGUGGAUCCCCCGGCGCCCGGCGGCUCGAGCCCGGGUAAGCGUAAAUAGUCUGCAUGCCGCCGGGCGCCAUGCCUGCAGGUCGACUCUAGAAAACAUG
- binding signal (PUM1 PUF domain R8-IYR): 6.47 log2 enrichment (interaction score)
- binding signal (PUM1 PUF domain R8-PFR): 5.6 log2 enrichment (interaction score)

Sequence: GGCUAGAACUAGUGGAUCCCCCGGCGCCCGGCGGCUCGAGCCCGGGUAAGUGUCAAUAGUCUGCAUGCCGCCGGGCGCCAUGCCUGCAGGUCGACUCUAGAAAACAUG
- binding signal (PUM1 PUF domain R5-KRH): 4.38 log2 enrichment (interaction score)
- binding signal (PUM1 PUF domain R5-RFC): 5.11 log2 enrichment (interaction score)
- binding signal (PUM1 PUF domain R5-KDK): 2.95 log2 enrichment (interaction score)

Sequence: GGCUAGAACUAGUGGAUCCCCCGGCGCCCGGCGGCUCGAGCCCGGGUAAGUGUAAAUUGUCUGCAUGCCGCCGGGCGCCAUGCCUGCAGGUCGACUCUAGAAAACAUG
- binding signal (PUM1 PUF domain R1-KFL): 2.99 log2 enrichment (interaction score)

Sequence: GGCUAGAACUAGUGGAUCCCCCGGCGCCCGGCGGCUCGAGCCCGGGUAAGUCUAAAUAGUCUGCAUGCCGCCGGGCGCCAUGCCUGCAGGUCGACUCUAGAAAACAUG
- binding signal (PUM1 PUF domain R7-RSC): 2.75 log2 enrichment (interaction score)
- binding signal (PUM1 PUF domain R7-GCR): 5.49 log2 enrichment (interaction score)

Sequence: GGCUAGAACUAGUGGAUCCCCCGGCGCCCGGCGGCUCGAGCCCGGGUAAGUUUAAAUAGUCUGCAUGCCGCCGGGCGCCAUGCCUGCAGGUCGACUCUAGAAAACAUG
- binding signal (PUM1 PUF domain R7-CSR): 3.61 log2 enrichment (interaction score)

Sequence: GGCUAGAACUAGUGGAUCCCCCGGCGCCCGGCGGCUCGAGCCCGGGUAAGUGUAAAUCGUCUGCAUGCCGCCGGGCGCCAUGCCUGCAGGUCGACUCUAGAAAACAUG
- binding signal (PUM1 PUF domain R1-KFL): 4.43 log2 enrichment (interaction score)

Sequence: GGCUAGAACUAGUGGAUCCCCCGGCGCCCGGCGGCUCGAGCCCGGGUAAGUGAAAAUAGUCUGCAUGCCGCCGGGCGCCAUGCCUGCAGGUCGACUCUAGAAAACAUG
- binding signal (PUM1 PUF domain R6-IFG): 4.32 log2 enrichment (interaction score)
- binding signal (PUM1 PUF domain R6-IWG): 1.15 log2 enrichment (interaction score)

Sequence: GGCUAGAACUAGUGGAUCCCCCGGCGCCCGGCGGCUCGAGCCCGGGUAAGUGUAAGUAGUCUGCAUGCCGCCGGGCGCCAUGCCUGCAGGUCGACUCUAGAAAACAUG
- binding signal (PUM1 PUF domain R3-CNE): 3.08 log2 enrichment (interaction score)
- binding signal (PUM1 PUF domain R3-TQE): 2.29 log2 enrichment (interaction score)

Sequence: GGCUAGAACUAGUGGAUCCCCCGGCGCCCGGCGGCUCGAGCCCGGGUAAGUGUACAUAGUCUGCAUGCCGCCGGGCGCCAUGCCUGCAGGUCGACUCUAGAAAACAUG
- binding signal (PUM1 PUF domain R4-PFG): 6.74 log2 enrichment (interaction score)
- binding signal (PUM1 PUF domain R4-EYR): 1.63 log2 enrichment (interaction score)

Sequence: GGCUAGAACUAGUGGAUCCCCCGGCGCCCGGCGGCUCGAGCCCGGGUAAGUGUAUAUAGUCUGCAUGCCGCCGGGCGCCAUGCCUGCAGGUCGACUCUAGAAAACAUG
- binding signal (PUM1 PUF domain R4-PFG): 7.12 log2 enrichment (interaction score)
- binding signal (PUM1 PUF domain R4-EYR): 3.63 log2 enrichment (interaction score)

Source: publication PMC8384837, “Expanding the binding specificity for RNA recognition by a PUF domain”
